# Results as given in PubChem BioAssay.
# Values without a mark were called inactive. No rule for the calls is given here. Where a SMILES comes first, the peptide text is derived from it. The star is where a group is joined. Boc = CC(C)(C)OC(=O)*
# Biological target: Pantothenate synthetase (Mycobacterium tuberculosis (strain ATCC 25618 / H37Rv)) (UniProt P9WIL5)
# Assay: Recombinant Mtb pantothenate synthetase (PanC) inhibitors, coupled enzyme, confirmatory (AID 375);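 also: 0% = full reaction with vehicle and 100% = no enzyme background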
# Conditions: coupled enzyme assay; at 10 µM, active compounds read high
# Pantothenate synthetase (Mycobacterium tuberculosis (strain ATCC 25618 / H37Rv)), sequence (P9WIL5 whole entry, looked up): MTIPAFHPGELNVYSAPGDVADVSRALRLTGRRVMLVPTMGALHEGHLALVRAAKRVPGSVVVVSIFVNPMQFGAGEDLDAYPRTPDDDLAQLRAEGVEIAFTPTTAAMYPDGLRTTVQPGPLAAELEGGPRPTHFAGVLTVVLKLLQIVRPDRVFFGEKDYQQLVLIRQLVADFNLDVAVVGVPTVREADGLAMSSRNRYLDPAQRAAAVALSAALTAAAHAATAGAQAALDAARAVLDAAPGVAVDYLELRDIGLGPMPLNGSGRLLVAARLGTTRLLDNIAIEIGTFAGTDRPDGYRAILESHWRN
row,SMILES,inhibition [%]
1,CCC(=O)OCCn1c(=O)c2cc3c(=O)n(CCOC(=O)CC)c(=O)c3cc2c1=O,0
2,COc1ccc(-c2nnc(SCC(=O)N3CCCCC3)o2)cc1OC,0
3,Cc1ccc(-c2ccc(=O)n(CCC(=O)NCc3ccccn3)n2)cc1,4
4,FC(F)(F)c1cccc(N2CCN(c3nnnn3-c3ccccc3)CC2)c1,0
5,CCN(CCCc1ccccc1)CCCc1ccccc1,0
6,Cc1nnc(Nc2ccccn2)c2ccccc12,0
7,CCC(=O)Oc1ccc(/C(CC)=C(\CC)c2ccc(OC(=O)CC)cc2)cc1,0
8,COc1ccccc1NC(=O)N(C1CCCC1)C1CCN(C(C)=O)CC1,1
9,COc1ccc(S(=O)(=O)Cc2ccc(C(=O)NCCc3ccc(S(N)(=O)=O)cc3)o2)cc1,0
10,CC(NC(=O)OC(C)(C)C)C(=O)N1CCCC1C(=O)NC(Cc1ccccc1)C(N)=O (stereo not drawn) (Boc-Ala-Pro-Phe-NH2; configuration not given here),7
11,CCCN1C=CC(=C2C(=O)c3ccccc3C2=O)C=C1,0
12,CCCCN(C)C(=O)c1ccc(CS(=O)(=O)c2ccccc2C)o1,2
13,COc1ccc(C(=O)OCC(=O)NCc2ccco2)cc1OC,0
14,Cc1nc2c(C(=O)O)cnn2c(C)c1Cc1ccccc1F,0
15,Cc1ccc(-c2nn(-c3ccccc3)cc2/C=C(\C#N)c2cccc(C#N)c2)o1,0
16,O=C1CC(c2ccccc2)CC(O)=C1C=NCCN1CCOCC1 (stereo not given),5
17,CC(C)C(=O)Nc1nnc(CCc2nnc(NC(=O)C(C)C)s2)s1,2
18,Cc1ccc(S(=O)(=O)N2CCOCC2)cc1C(=O)Nc1ccc(-c2cn3ccsc3n2)cc1,3
19,O=c1c2nnn(Cc3ccccc3)c2ncn1-c1ccccc1,0
20,COc1cc(NC(=O)c2ccc(COCC(F)(F)F)o2)cc(OC)c1OC,7

row,SMILES,inhibition [%]
1,CCN(CC)C(=O)COc1ccc2oc(C)c(C(=O)OC(C)C)c2c1,4
2,CCCCC[C@H](O)/C=C/[C@@H]1[C@@H](CCCCCCC(=O)O)[C@@H](O)C[C@H]1O,0
3,Cc1ccc(CSc2nc3c(c(=O)[nH]2)CCC3)cc1,1
4,CC(CCc1ccccc1)NC(=O)C1CCCN(c2nnc(-n3cccc3)s2)C1 (stereo not given),0
5,CN(C)c1nc(SCCOC(=O)c2ccccc2)nc(N(C)C)n1,6
6,CCC1CCCCN1CCCNC(=O)c1ccc(CS(=O)(=O)Cc2ccccc2F)o1 (stereo not given),4
7,NS(=O)(=O)c1ccc(CCNC(=O)c2cccnc2)cc1,1
8,O=C(NC1CC1)C1CCC(=O)N1C1CCCC1 (stereo not given),4
9,CCCCC[C@H](O)/C=C/[C@H]1C=CC(=O)[C@@H]1C/C=C\CCCC(=O)O,0
10,O=C(NC1CCCc2ccccc21)C1CCN(S(=O)(=O)c2cnc[nH]2)CC1 (stereo not given),2
11,Cn1cnc(S(=O)(=O)Nc2ccc(C(F)(F)F)cc2)c1,0
12,O=S1(=O)CC(N2CCOCC2)c2ccccc21 (stereo not given),0
13,CC1Cc2ccccc2N1S(=O)(=O)c1ccc2c(c1)n(C)c(=O)c(=O)n2C (stereo not given),0
14,CC(C)(C)OC(=O)N1CC=C2C(C#N)=C(N)C(C#N)(C#N)C(c3cccs3)C2C1 (stereo not given),0
15,COc1ccc2oc(C)c(C(=O)Cn3ccnc3)c2c1,0
16,CCOc1cc(C(=O)NCc2ccncc2)cc(OCC)c1OCC,9
17,CCN(CC)S(=O)(=O)c1ccc(NC(=O)Cn2cnc3ccccc3c2=O)cc1,0
18,CC(=O)Nc1sc2c(c1C#N)CCCCC2,7
19,Cc1ccc(C)n1NC(=O)c1ccco1,0
20,CCOC(=O)c1c(NC(=O)COC(=O)c2c(C)noc2C)sc2c1CCC2,1
